Screening results (PubChem)
An excerpt weighted towards active compounds, which were near 21% of everything screened.
Pf growth 48h: P. falciparum growth inhibition at 48 hours (one generation); P. falciparum luciferase growth in erythrocytes, 48 h; Potency, µM (doses to about 28.7 µM), for the others: at the highest dose activity change, negative = inhibition, most hits filed as inhibitors; hit rate 5.9% among 310,000; also: potency is read from the fitted curve at half-maximal effect; % is scaled to controls: 0 for no effect and ±100 for the full control effect
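Read-out is firefly luciferase luminescence from an integrated reporter in P. falciparum, so falling signal marks reduced parasite growth. Infected erythrocytes were at 2% hematocrit and 0.1% parasitemia (final) in Albumax-supplemented RPMI 1640.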
SARS PLP yeast: SARS-CoV PLP inhibition in yeast | S. cerevisiae expressing SARS-CoV PLpro, growth rescue | Potency, µM (top dose mostly 32.9 µM), for inactives: at the top dose activity, positive = growth rescue, hits mostly activators | hit rate 0.19% among 330,000; calls by dose curve; also: potency is read from the fitted curve at half-maximal effect; 0% is about no effect; nearly all actives have a fitted effect of over 55% in size
Pf growth 96h: inhibits malaria parasite growth, 96 h; P. falciparum luciferase reporter growth, 96 h; Potency, µM (top dose mostly 28.7 µM), for the others: at the top dose activity change, negative = inhibition, usual class: inhibitors; hit rate 6.9% among 320,000; also: potency is read from the fitted curve at half-maximal effect; % is scaled to controls: 0 for no effect and ±100 for the full control effect
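Cell-based qHTS: luciferase-tagged P. falciparum in erythrocytes (2% hematocrit, 0.05% parasitemia final) incubated with compounds for 96 hours, 37 C, 5% CO2; luciferase detection reagent then added and luminescence measured.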
Shiga inhibitor: blocks Shiga toxin action in Vero cells. hit rate 9.2% among 290,000. Vero cells, Shiga toxin protein synthesis inhibition reporter. inhibition, % at 38.7 µM; in the data active = inhibition mostly above about 28%, no sharp cut-off; inactive = mostly below about 43%; also: 0% is about no effect
Cycloheximide cs: affects cycloheximide protein synthesis inhibition readout, counter-screen; hit rate 12% among 300,000; AID 2314; max response, %; cell reporter, cycloheximide protein synthesis inhibition counterscreen; in the data active = max response mostly above about 13%, no sharp cut-off; inactive = mostly below about 14%; also: read at 38.3 µM for the half of the compounds with a filed dose; 0% is about no effect
NS1 inh: blocks influenza NS1 protein function. hit rate 0.4% among 270,000. Potency, µM (top dose mostly 46.1 µM), without a hit: at the top dose activity, positive = more growth; calls by dose curve; also: potency is read from the fitted curve at half-maximal effect; actives are rising curves; nearly all actives have a fitted effect of over 50% in size
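Compounds were scored for reversing the slow growth caused by influenza A NS1 in S. cerevisiae, measured by optical density at 600 nm. Assay medium contained 2% galactose at pH 6.0; NS1-free yeast of the same strain were the positive control.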
* = called active by the depositor; ? = inconclusive; . = no result given; [ ] = dose if it differs, or a comment. Unless noted, calls follow the shape of the dose curve; as a rule, active = well fitted inhibition curve with a large enough effect; inconclusive = small, poorly fitted or top-dose-only effect, or another doubt; inactive = no such curve, though single readings can be large or run the other way.

SMILES	Pf growth 48h	SARS PLP yeast	Pf growth 96h	Shiga inhibitor	Cycloheximide cs	NS1 inh
COc1ccc(NC(=O)C2C3C=CC(C3)C2C(=O)O)cc1 (configuration not stated)	7.4%	-0.4%	19.6%	20.0	-0.3	8.5%
Cc1cccc2cc(C3CC(c4ccco4)=NN3S(=O)(=O)c3ccccc3)c(Cl)nc12 (configuration not stated)	?	5.5%	?	86.4*	35.8*	28.2%
COc1cccc(NC(=O)CN(C)C(=O)c2cccc(S(=O)(=O)N3CCN(c4ccc(F)cc4)CC3)c2)c1	-20.2%	-0.6%	?	.	.	.
CCCn1c(NC(=O)c2ccccc2Br)nc2ccccc21	?	-1.2%	?	71.5	17.9*	.
CCc1cc2cc(C(=O)N3CCN(Cc4ccccc4)CC3)sc2s1	-18.4%	.	-22.9%	49.2*	21.9*	-41.0%
Cc1cc(C(=O)NCCCN2CCCC2=O)cs1	24.8%	-0.4%	.	6.1	4.3	-2.9%
O=C(N/N=C/c1ccc(O)cc1)c1cc[n+](Cc2ccccc2)cc1	10.7%	13.8%	?	-10.8	-3.3	-15.8%
COc1ccc(OC)c(NC(=O)CSC2=C(C#N)C(c3ccco3)C3=C(CCCC3=O)N2)c1 (configuration not stated)	9.28µM*	4.4%	-3.8%	-4.9	11.4	-2.3%
CCOC(=O)N1CCN(C(=O)C2CCCN(c3ncnc4c3nc3n4CCCCC3)C2)CC1 (configuration not stated)	-24.9%	-2.6%	?	-3.9	4.2	-7.4%
CCOC(=O)N1CCC(C(=O)NNC(=O)c2ccc(Cl)cc2Cl)CC1	17.4%	-0.4%	10.4µM*	-2.5	-11.8	7.8%
O=C1C(Cc2ccccc2)Nc2ncnc(N3CCN(c4ccccc4)CC3)c2N1Cc1ccc(Br)cc1 (configuration not stated)	.	-1.9%	.	.	.	.
O=C(Cc1cccs1)N1CCN(S(=O)(=O)c2ccc(Cl)c(C(F)(F)F)c2)CC1	?	5.6%	?	.	.	.
COc1ccc(N(C)S(=O)(=O)c2cccc(C(=O)NC3=NCCS3)c2)cc1	?	-7.9%	-16.6%	-3.6	-2.2	-27.2%
O=C(Nc1ccc(Cl)cn1)C1CCCN1S(=O)(=O)c1ccccc1 (configuration not stated)	-19.5%	1.4%	65.0%	-9.2	-3.1	-6.5%
Cc1ccc(S(=O)(=O)N2CCCCC2)cc1NC(=O)CSc1nnc(C2CC2)n1C	.	4.7%	.	.	.	.
O=C(Nc1cc(SCCO)cc([N+](=O)[O-])c1)c1ccco1	19.0%	-4.0%	9.2%	2.0	-3.9	-0.4%
COc1ccc(O)c(/C=N/n2c(-c3ccco3)csc2=Nc2cccnc2)c1	-11.7%	-4.3%	-18.9%	-20.8	-1.9	7.5%
COc1cc2c(cc1OC)CN(CC(=O)Nc1ccc(S(=O)(=O)N(C)C)cc1)CC2	-27.0%	0.0%	?	1.9	-1.7	.
CC(NC(=O)C1CCC(CNS(=O)(=O)c2ccccc2)CC1)c1ccc2c(c1)OCCO2 (configuration not stated)	-2.1%	0.5%	-11.2%	-3.3	13.1	.
CC(=O)Nc1ccc(NC(=O)COC(=O)C2CCCCC2)cc1	.	-0.6%	.	.	.	.
COc1cc(C)ccc1OCc1cc(C(=O)N(Cc2nccn2C)C(C)C)no1	19.4%	-3.3%	?	86.5*	73.4*	-14.1%
c1coc(-c2nn3c(-c4ccco4)nnc3s2)c1	8.1%	-4.9%	?	11.9	10.3*	-8.8%
CCn1cc(C(=O)NCCC(C)C)c(=O)c2cc(F)c(N3CCN(C(=O)c4ccco4)CC3)cc21	?	3.1%	2.33µM*	-8.4	-2.1	19.6%
O=C(/C=C/Sc1ccc(C(F)(F)F)cn1)c1ccccc1	?	-1.5%	-13.4%	35.5	22.2*	-2.8%
Cc1ccc(Cl)c(OCC(=O)Nc2ccc3c(c2)OCCO3)c1	113.4%	-0.6%	.	111.8*	52.1*	-5.7%
SMILES	Pf growth 48h	SARS PLP yeast	Pf growth 96h	Shiga inhibitor	Cycloheximide cs	NS1 inh
COc1cc(NC(=O)c2ccco2)ccc1NC(=O)C(C)C	.	-1.3%	-10.4%	-9.1	10.5	-7.1%
Fc1ccc(COc2ccc(-c3nnco3)cc2)c(Cl)c1	69.9%	-28.1%	38.5%	83.7*	29.6*	-35.0%
COc1ccc(C(=O)N/N=C/C(Br)=C/c2ccccc2)cc1	?	-37.3%	-20.1%	60.0*	31.3*	-11.2%
Cc1cc(C)n(CC(=O)N/N=C/c2cccc([N+](=O)[O-])c2)n1	8.1%	-3.8%	32.6%	-9.6	6.3	6.9%
CCOC(=O)C1=C(CSc2nc3ccccc3s2)NC(=O)NC1c1cc(C)ccc1C (configuration not stated)	?	-0.8%	9.28µM*	20.3	16.6	15.7%
COC(=O)c1ccc(SCC(=O)NCc2ccccc2)c([N+](=O)[O-])c1	.	-1.2%	2.62µM*	16.8	6.6	2.9%
CC(=O)N1CCOc2ccc(S(=O)(=O)N3CCC(C(=O)NCc4ccccc4)CC3)cc21	?	0.4%	?	7.2	-1.1	-12.2%
O=C(NCCCN1CCCC1=O)c1cccc(S(=O)(=O)Nc2ccccc2Cl)c1	1.9%	-2.1%	?	.	.	.
O=C(Nc1ccccc1C(=O)N/N=C/c1ccco1)c1ccc(Cl)cc1	-90.2%	-19.5%	?	75.9*	18.7*	-3.5%
Cc1ccc(OC(=O)c2ccc([N+](=O)[O-])cc2Cl)cn1	8.6%	1.5%	?	19.5	0.7	-1.1%
Cc1ccc(-c2nc3cc(C)ccc3o2)cc1	0.0%	-2.1%	224.3%	117.8*	33.3*	-11.7%
COCCN(CC1CCCN(C2Cc3ccccc3C2)C1)C(=O)CCC(N)=O (configuration not stated)	?	-3.5%	139.0%	23.6	-4.1	-9.6%
COc1ccccc1C(=O)N/N=C(\C)CC(=O)Nc1ccc(Cl)cn1	9.2%	-2.6%	20.1%	49.7*	37.3*	-3.6%
O=C(c1cc([N+](=O)[O-])ccc1N1CCOCC1)N1CCN(c2ccc([N+](=O)[O-])cc2)CC1	?	1.9%	9.28µM*	.	.	.
CCOc1ccc(CCNc2ccc3nnc(-c4ccccc4)n3n2)cc1OCC	?	3.0%	4.65µM*	-19.3	-3.3	10.9%
Cc1cc(NC(=O)c2ccc(C)c([N+](=O)[O-])c2)no1	40.7%	1.5%	?	32.2*	30.9	.
Cc1ccc(-c2nnn(CC(=O)N(c3ccccc3)C(C(=O)NCC3CCCO3)c3ccc(Cl)cc3)n2)cc1 (configuration not stated)	?	0.9%	8.28µM*	13.2	4.8	15.1%
COCCn1c(=N)c(C(=O)NCCc2ccc(OC)cc2)cc2c(=O)n3cccc(C)c3nc21	2.08µM*	-6.1%	2.94µM*	-10.2	-11.7	4.1%
COC(=O)c1ccc(COc2ccccc2OC)o1	28.6%	0.5%	21.2%	23.1	11.9	-2.2%
Clc1cccc(-c2nnc3sc(-c4ccc5c(c4)OCO5)nn23)c1	18.6%	-0.8%	?	-10.2	-4.0	-36.6%
CCOCCCn1c(=N)c(S(=O)(=O)c2ccc(C)cc2)cc2c(=O)n3cc(C)ccc3nc21	0.0%	-0.3%	?	19.5	-0.6	14.8%
